Measurements taken from PubChem BioAssay (EPA / NIEHS).
Inconclusive results are not listed. Where a structure was tested more than once in an assay, its records may differ in their call. The source made the active and inactive calls. The calls were made as follows: active = hit-call score of the fitted dose curve at least 0.9, where 1 is the maximum; inconclusive = response in the unintended direction; inactive = score below 0.9.

What follows are compounds tested against Estrogen receptor (Homo sapiens) (UniProt P03372) (assay: ATG_ERa_TRANS: Attagene TRANS-FACTORIAL HepG2 Assay for human Estrogen Receptor alpha (ERa) (AID 2282970)). Conditions: HepG2 Attagene TRANS ERa GAL4 reporter, mRNA.
Chain of Estrogen receptor (Homo sapiens) (P03372 whole entry, looked up, the tested form may be a part): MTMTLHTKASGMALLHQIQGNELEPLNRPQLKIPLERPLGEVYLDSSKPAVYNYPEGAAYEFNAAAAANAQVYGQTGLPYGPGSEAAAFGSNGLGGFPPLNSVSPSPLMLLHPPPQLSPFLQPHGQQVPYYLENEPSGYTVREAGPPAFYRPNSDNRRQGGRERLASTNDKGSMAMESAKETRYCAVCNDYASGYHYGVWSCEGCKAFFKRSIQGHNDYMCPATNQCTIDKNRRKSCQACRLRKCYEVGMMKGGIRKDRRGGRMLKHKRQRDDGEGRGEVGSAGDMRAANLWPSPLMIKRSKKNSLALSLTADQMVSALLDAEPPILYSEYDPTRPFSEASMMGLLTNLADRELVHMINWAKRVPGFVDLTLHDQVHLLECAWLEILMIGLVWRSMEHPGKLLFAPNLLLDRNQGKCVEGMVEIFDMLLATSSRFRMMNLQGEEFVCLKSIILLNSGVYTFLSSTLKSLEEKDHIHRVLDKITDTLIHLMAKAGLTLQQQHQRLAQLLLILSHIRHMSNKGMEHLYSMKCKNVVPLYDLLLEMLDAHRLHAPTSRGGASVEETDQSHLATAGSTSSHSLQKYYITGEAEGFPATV
How it was run: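 HepG2 cells transiently transfected with multiplexed GAL4-UAS reporter units; ERa activity read via exogenous chimeric NR-Gal4 protein. After 24 hour compound exposure, reporter mRNA measured by RT-PCR with 6-FAM labelling and capillary electrophoresis; gain-of-signal fitted relative to DMSO.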

AC50, active:
CCOC=O 59.7 µM, CCOC(=O)c1nc(C(Cl)(Cl)Cl)n(-c2ccc(Cl)cc2Cl)n1 25.7 µM, O=C1Cc2ccccc2N1c1c(Cl)cccc1Cl 4.59 µM, N=C(N)c1ccc(OCCCCCOc2ccc(C(=N)N)cc2)cc1 23.5 µM, CCCCCCOC(=O)c1ccc(O)cc1 3.24 µM, O=C(O)CCC(F)(F)C(F)(F)C(F)(F)C(F)(F)C(F)(F)F 118 µM, Oc1ccc(Cc2ccccc2O)cc1 3.65 µM, CC1CCC(CO)CC1 (stereo not drawn) 62.4 µM, O=C(O)CCC(F)(F)C(F)(F)C(F)(F)C(F)(F)C(F)(F)C(F)(F)F 46.1 µM

outcome, inactive:
O=C1C=CC(=O)N1c1cccc(N2C(=O)C=CC2=O)c1, COC1=CC(=O)C[C@@H](C)[C@]12Oc1c(Cl)c(OC)cc(OC)c1C2=O, Cc1ccccc1OCC(=O)O, O=C(F)C(F)(F)C(F)(F)C(F)(F)C(F)F, COCC1CCC(CO)CC1 (stereo not drawn), Brc1cc(Br)c(Oc2c(Br)cc(Br)c(Br)c2Br)cc1Br, CCCCCCCCC1CCC(=O)O1 (stereo not drawn), Oc1c(Cl)ccc(Cl)c1Cl, CC1CCC(C(=O)O)CC1 (stereo not drawn), CC(C)(c1ccc(Oc2ccc(N)cc2)cc1)c1ccc(Oc2ccc(N)cc2)cc1, C=CC(=O)OCC(CO)(COCC(COC(=O)C=C)(COC(=O)C=C)COC(=O)C=C)COC(=O)C=C, O=P(O)(O)CCC(F)(F)C(F)(F)C(F)(F)C(F)(F)C(F)(F)C(F)(F)F, O=C(OC(=O)C(F)(F)C(F)(F)F)C(F)(F)C(F)(F)F, Clc1ccc2c(Cl)ccnc2c1, CCc1ccccc1O, CCCCCCCCCC=CCC1CC(=O)OC1=O (stereo not drawn), CCCCC(CC)C(=O)OCCOCCOCCOCCOC(=O)C(CC)CCCC (stereo not drawn), FC(F)=C(F)C(F)(F)C(F)(F)C(F)(F)C(F)F, O=CC(F)(F)C(F)(F)C(F)(F)F, COC(=O)CC(C(C)=O)C(=O)OC (stereo not drawn), COc1ccccc1NC(=O)c1cc2ccccc2cc1O, CCCCc1oc2ccccc2c1C(=O)c1cc(I)c(OCCN(CC)CC)c(I)c1, CC(=O)Nc1ccc(S(N)(=O)=O)cc1, c1cc[nH]c1, O=C(O)CCC(F)(F)C(F)(F)C(F)(F)C(F)(F)C(F)(F)F, O=CC(F)(F)C(F)(F)C(F)(F)C(F)F, FC1(F)C=CC(F)(F)C1(F)F, Cc1cc(Cc2cc(C)cc(C(C)(C)C)c2O)c(O)c(C(C)(C)C)c1, CC1CCC(CO)CC1 (stereo not drawn)
